Screens deposited in PubChem BioAssay by National Center for Advancing Translational Sciences (NCATS).
A selection: hits, their analogues and other compounds. The true share with any hit is near 2.8%.
CBFb RUNX1 block: qHTS Assay for Compounds Blocking the Interaction Between CBF-beta and RUNX1 for the Treatment of Acute Myeloid Leukemia; AlphaScreen CBFb-His/RUNX1-biotin binding, biochemical; 230,000 tested, under 10 active; Runt-related transcription factor 1 (Homo sapiens) + Core-binding factor subunit beta …; Potency, µM (series often up to 59.8 µM), inactives show top-dose activity, negative = inhibition, usual class: inhibitors; also: % of control where 0% means no effect
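Interaction loss through any mechanism counts as activity. Pre-formed complex of His-CBF-beta and biotin-RUNX1 (30 nM apiece) is incubated with compound 15 min, then with 50 ng nickel and 50 ng streptavidin beads for 90 min before AlphaScreen detection.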
MBNL1 CUG block: qHTS Assay for Inhibitors of MBNL1-poly(CUG) RNA binding. Potency, µM (top dose mostly 57.5 µM), for the others: top-dose activity change, negative = inhibition, usual class: inhibitors. Muscleblind-like protein 1 (Homo sapiens), Q9NR56. TR-FRET MBNL1-His/biotin-(CUG)12 binding, 665/545 ratio. actives 0.036% (n = 280,000); active = well fitted inhibition curve with a large enough effect in the signal ratio, with a control signal flat, not every such curve was filed as active; inconclusive = small, poorly fitted or top-dose-only effect, or effect the other way, or a change in a side signal; inactive = no such curve, though single readings can be large or run the other way; the % refers to the signal ratio; also: potency is read from the fitted curve at half-maximal effect; % is scaled to controls: 0 for no effect and ±100 for the full control effect
Target sequence (Q9NR56 whole entry, looked up): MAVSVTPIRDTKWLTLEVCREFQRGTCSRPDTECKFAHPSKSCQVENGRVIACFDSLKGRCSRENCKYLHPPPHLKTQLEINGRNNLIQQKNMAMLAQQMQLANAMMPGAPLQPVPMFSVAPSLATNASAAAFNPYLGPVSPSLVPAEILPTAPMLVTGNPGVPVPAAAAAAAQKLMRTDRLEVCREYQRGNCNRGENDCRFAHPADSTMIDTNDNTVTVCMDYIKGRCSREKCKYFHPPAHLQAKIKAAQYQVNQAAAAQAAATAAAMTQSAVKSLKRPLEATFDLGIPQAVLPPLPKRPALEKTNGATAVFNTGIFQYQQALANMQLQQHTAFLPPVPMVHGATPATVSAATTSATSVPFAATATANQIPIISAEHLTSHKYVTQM
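MBNL1-His + Biotin-(CUG)12, cpd titration 92 nM–58 uM; Tb anti-His Ab 0.055 ng/ul, SA-XL665 5 nM (final); 60 min RT; ratiometric 665/545 nm, Ex 340 nm; normalized to buffer and full-complex controls.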
PTHR1 agonist: qHTS for PTHR1 Agonists: Primary Screen. Parathyroid hormone/parathyroid hormone-related peptide receptor (Homo sapiens), Q03431. HEK293 GP2 PTHR1 cells, GloSensor cAMP luminescence, 1 h. Potency, µM (top dose mostly 115 µM), for inactives: at the highest dose activation, hits mostly activators. actives 0.075% (n = 410,000). AID 743266, 2014; also: potency is read from the fitted curve at half-maximal effect; nearly all actives have a fitted effect of over 55% in size
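HEK-293-derived GP2 cells expressing PTHR1 and a GloSensor cAMP reporter, 3,000/well, plated overnight, given luciferin plus IBMX (each 0.5 mM as added) for 1 h at 37 °C, then compound for 1 h at 37 °C. Luminescence was read after 15 min at room temperature.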
DRD3 antagonist: qHTS of D3 Dopamine Receptor Antagonist: qHTS; D(3) dopamine receptor (Homo sapiens), P35462; D3R cells, DiscoveRx beta-arrestin luminescence, antagonist mode; stronger effect = lower value; max response, negative = inhibition, %; actives 2.5% (n = 360,000); AID 652054, 2013; in the data active = max response below about -50%; inconclusive = no clear call, values can overlap the other calls; also: % is scaled to controls: 0 for no effect and ±100 for the full control effect
Target sequence (P35462 whole entry, looked up): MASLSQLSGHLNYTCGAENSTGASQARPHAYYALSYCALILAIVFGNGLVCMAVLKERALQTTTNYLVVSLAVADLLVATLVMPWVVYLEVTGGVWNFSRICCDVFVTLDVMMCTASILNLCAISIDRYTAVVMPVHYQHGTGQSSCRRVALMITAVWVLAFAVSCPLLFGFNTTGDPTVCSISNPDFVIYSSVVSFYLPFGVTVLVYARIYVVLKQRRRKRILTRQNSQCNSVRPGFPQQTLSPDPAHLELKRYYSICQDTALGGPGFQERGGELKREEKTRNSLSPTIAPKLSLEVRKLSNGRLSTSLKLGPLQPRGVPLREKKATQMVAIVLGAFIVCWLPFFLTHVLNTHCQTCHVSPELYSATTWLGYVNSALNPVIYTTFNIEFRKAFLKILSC
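Cells expressing the human receptor were seeded at 1500 cells/well, incubated overnight at 37 degrees C in 5% CO2, then exposed to library compounds with dopamine controls for 90 minutes at 37 degrees C before luminescent detection.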
a7 integrin act: qHTS for Activators of Integrin-Mediated Alleviation for Muscular Dystrophy | AID 624291, 2012 | Potency, µM (top dose mostly 38.3 µM), for the others: at the highest dose activation, actives largely listed as activators | alpha7betagal myoblasts, beta-gal FDG fluorescence, 48 h | actives 0.064% (n = 350,000);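 also: potency is read from the fitted curve at half-maximal effect; 100% = response of the positive control SU9516; nearly all actives have a fitted effect of over 60% in size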
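Alpha7betagal+/- myoblasts (passage 13) were plated 16-24 hr, then exposed to compounds (1:260 dilution of DMSO stock) for 48 hours at 37C. After MPER lysis, β-galactosidase reporter activity was read as FDG fluorescence (ex 480/em 540) after 30 minutes.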
D3 ag: qHTS of D3 Dopamine Receptor Agonist: qHTS; D3R DiscoveRx beta-arrestin cells, luminescence, 90 min; max activation, %; actives 0.58% (n = 410,000); AID 652048, 2013; in the data active = max activation above about 30%; also: 0% is about no effect
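Agonist-mode cell screen: cells plated at 1500/well and incubated overnight at 37 °C, then exposed to library compounds for 90 min at 37 °C. Detection reagent was added for 30–60 min at room temperature, and luminescence was read.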
* hit, by the source's call; i = inactive; ? = inconclusive; nt = no result given; ! = a repeat was not active; [ ] = remark or other dose. Unless noted, calls follow the shape of the dose curve; as a rule, active = well fitted curve in the direction sought with a large enough effect; inconclusive = small, poorly fitted or top-dose-only effect, or another doubt; inactive = no such curve, though single readings can be large; an effect the other way counts as inactive or inconclusive.

SMILES | CBFb RUNX1 block | MBNL1 CUG block | PTHR1 agonist | DRD3 antagonist | a7 integrin act | D3 ag
Cc1ccc(S(=O)(=O)CC(O)COc2ccccc2C#N)cc1 (stereo not drawn) | -0.7% | 1.7% | i | 4.6 | -23.4% | -0.1
CC(C)c1ccc2nc(SCC(=O)NCC3CCCO3)c(C#N)cc2c1 (stereo not drawn) | nt | 12.5% | -20.3% | 4.8 | 16.8% | 8.0
CCOC(=O)c1ccc(NC(=O)c2nc[nH]c2C(=O)NCCCCCNC(=O)OC(C)(C)C)cc1 | 9.2% | -6.0% | -2.1% | 115.7 | -3.6% | 52.5*
COc1ccc(/C=C2/CCC(CN3CCOCC3)C2=O)cc1 (stereo not drawn) | nt | nt | -38.2% | -66.9* | -54.6% | -21.9
Cc1nc(N2CCc3ccccc3C2)[nH]c(=O)c1Cc1ccccc1 | 0.1% | -13.0% | -7.3% | 11.6 | -16.4% | 3.4
CCOc1ccccc1N1CCN(Cc2cccc(OC)c2O)CC1 | 2.7% | -4.2% | -64.5% | -92.9* | -12.5% | -66.4
CC1Nc2ncnc(N3CCc4ccccc4C3)c2N(Cc2ccc(Br)cc2)C1=O (stereo not drawn) | nt | nt | i | -55.4*! | -21.6% | -16.7
CCN1CCN(CC2CC3C=CC2C3)CC1 (stereo not drawn) | -6.3% | ? | i | -11.0 | -12.4% | -8.7
COc1ccc(S(=O)(=O)N2CCCCCC2)cc1C(=O)OCC(=O)NC(C)(C)C | 10.2% | -9.1% | i | 1.6 | -23.6% | 38.6*
COc1ccccc1C(O)c1ncc(-c2cccc3ccccc23)[nH]1 (stereo not drawn) | nt | nt | -14.3% | -56.7* | nt | -16.8
CCC(C)NCCCOc1cc(Cl)ccc1Cl (stereo not drawn) | -3.9% | 2.7% | -17.7% | -77.1* | -9.7% | -6.0
OC[C@H]1O[C@@H](O[C@H]2[C@H](O)[C@@H](O)[C@H](O)O[C@@H]2CO)[C@H](O)[C@@H](O)[C@@H]1O | nt | nt | nt | nt | nt | 8.4
Cc1ccc(NC(=O)c2nc[nH]c2C(=O)NCCCCNC(=O)c2[nH]cnc2C(=O)Nc2ccc(C)cc2)cc1 | nt | nt | i | 145.8 | -5.3% | 42.4*
COc1ccc(CCNC(=O)c2c(O)c3ccccc3n(C)c2=O)cc1 | nt | 5.7% | i | 5.9 | 23.2% | 36.8*
COc1cc(CN2CCC(C(=O)NC(c3ccccc3)c3ccsc3)CC2)cc(OC)c1 (stereo not drawn) | nt | nt | -5.2% | ? | nt | -19.4
C=CCc1c(C)nc(-c2ccccc2)nc1N/N=C/c1ccccc1 | 0.9% | 9.0% | -4.0% | 7.1 | 11.2µM* | -4.5
Cc1ccc(-n2c(CCc3nc4ccccc4[nH]3)n[nH]c2=S)cc1 | -0.3% | 1.3% | -26.0% | -50.9* | 17.7% | -19.0
COc1ccc2cc(C(c3nnnn3C(C)(C)C)N3CCc4ccccc4C3)c(=O)[nH]c2c1 (stereo not drawn) | -1.9% | ? | nt | nt | nt | nt
CCC(=O)c1c[nH]c(C(=O)NCc2cccnc2)c1 | 1.3% | -3.6% | i | -21.8 | ? | -9.8
COC1(OC)N=C(N)C2(C#N)C(c3cccc(Oc4ccccc4)c3)C12C#N (stereo not drawn) | 1.9% | -1.3% | -3.0%[57.5 µM] | -50.1* | -3.1% | 2.7
CCC(Sc1nc2ccncc2[nH]1)C(=O)Nc1cc(Cl)ccc1C (stereo not drawn) | nt | -7.4% | -1.6% | 151.8 | -13.2% | 35.5*!
CC1(C(=O)Nc2cccc(NS(C)(=O)=O)c2)Cc2c(-c3cccc(C(N)=O)c3)ccnc2O1 (stereo not drawn) | nt | nt | -4.2% | 21.1 | nt | -6.2
CC1CC(C)CN(CCOCCSc2ccc(Cl)cc2)C1 (stereo not drawn) | -1.0% | 2.0% | -6.3% | -80.5* | -21.0% | -14.4
O=C(NCc1cccnc1)c1ccc(-c2cccc(Cl)c2Cl)o1 | 1.2% | 17.4% | -8.2% | -25.0 | -2.4% | -17.0
C=CCN(c1ccccc1)S(=O)(=O)c1cccc(C(=O)NCC2CCCO2)c1 (stereo not drawn) | nt | 0.5% | i | 1.3 | -16.1% | -5.2
SMILES | CBFb RUNX1 block | MBNL1 CUG block | PTHR1 agonist | DRD3 antagonist | a7 integrin act | D3 ag
O=C(Nc1nc2ccc(F)cc2s1)c1nc(S(=O)(=O)Cc2ccccc2)ncc1Cl | nt | nt | -32.4% | nt | nt | -14.7
Cc1c(NC(=O)c2cnc(Cl)c(Cl)c2)c(=O)n(-c2ccccc2)n1C | nt | -7.3% | -17.0% | 0.1 | 0.0% | -1.2
S=C(NC1CCCCC1)NC1CC2CCC(C1)N2Cc1ccccc1 (stereo not drawn) | 1.8% | -2.2% | i | -78.5* | -52.3% | -17.9
O=C(CCC(=O)CCN1CCCCC1)CCN1CCCCC1 | -3.3% | 7.4% | -1.2% | -66.7* | -33.7% | -0.9
OCC1(Cc2ccccc2)CCN(Cc2cccc(F)c2F)CC1 | 7.5% | -20.5% | -9.1% | -129.5* | -14.4% | -20.5
O=C(Cn1cccc1C(=O)c1ccccc1)NCCCN1CCOCC1 | -1.6% | -6.2% | i | 14.5 | -9.3% | 3.6
COc1ccc(Cl)cc1-c1n[nH]c(=S)n1C1CCCCC1 | -2.9% | 8.7% | -15.5%[57.5 µM] | -59.8* | -8.8% | -2.0
CCc1cc(C(=O)NNC(=S)NCC2CCCO2)cs1 (stereo not drawn) | 8.0% | -7.4% | i | -53.5* | -24.4%[7.66 µM] | -1.6
COc1ccc2c(c1OC)C(=O)OC2CC(=O)c1ccc(O)cc1 (stereo not drawn) | 3.4% | ? | i | -0.3 | 5.2% | -0.1
CCC(C)N(C(=O)COc1ccc(NC(C)=O)cc1)C1CCS(=O)(=O)C1 (stereo not drawn) | 3.6% | -3.7% | i | -3.8 | -11.7% | 2.1
CC/C(=C(/c1ccccc1)c1ccc(OCCN(C)C)cc1)c1ccccc1 | 12.7% | nt | nt | nt | nt | nt
CCC(c1nc2ccccc2[nH]1)N(CCCn1ccnc1)C(=O)c1ccc(C(F)(F)F)cc1 (stereo not drawn) | nt | nt | -15.9% | 12.2 | nt | 2.5
O=C(NCc1nc2ccccc2[nH]1)C1=C[C@H](C2CCCCC2)C[C@H](OCc2ccc(CO)cc2)O1 | -8.0% | -1.8% | -45.1% | 59.8 | -37.7% | 41.2*
Cc1ccc(NC(=O)NNC(=O)C2CC(c3cccnc3)=NO2)cc1 (stereo not drawn) | -1.9% | -3.7% | i | -61.6* | -12.8% | -10.8
Cc1ccccc1COn1nnc2ccc(S(=O)(=O)N3CCOCC3)cc21 | nt | nt | -13.9% | -51.5* | 14.8% | -0.1
Cc1ccccc1NC(=O)CCN1CCc2ccccc2C1 | 1.6% | 5.8% | -20.9% | -79.1* | -18.6% | -5.7
COc1ccc(Cl)cc1NS(=O)(=O)c1ccc2c(c1)NC(=O)CC(=O)N2 | nt | nt | i | nt | nt | 3.3
Cc1oc2ncnc(N3CCOCC3)c2c1C(=O)NCc1ccccc1 | nt | nt | i | nt | nt | 3.9
